In PubChem BioAssay (NCI):
Compounds without any hit were thinned out: in the full panel of roughly 83,000, 20% have a hit.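 Activity criterion: percent growth below 10, measured after cells in 96-well plates were exposed to a single compound concentration for 48 hours.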 Calls of active or inactive are those of the source.

Experiments:
Assay in all cases: NCI-60 one-dose screen, 48 h (100 = growth as untreated, 0 = no growth, -100 = all killed)
Settings in all cases: 10 µM unless noted
SK-MEL-2 melanoma = system: SK-MEL-2 melanoma
EKVX NSCLC = system: EKVX NSCLC
SN12C renal = system: SN12C renal
UO-31 renal = system: UO-31 renal
TK-10 renal = system: TK-10 renal
ACHN renal = system: ACHN renal
CAKI-1 renal = system: CAKI-1 renal
A498 renal = system: A498 renal
CCRF-CEM leukemia = system: CCRF-CEM leukemia
MOLT-4 leukemia = system: MOLT-4 leukemia

Measured: growth

O=C(O)c1cc([N+](=O)[O-])ccc1Br
inactive: SK-MEL-2 melanoma 107% | EKVX NSCLC 98.5% | SN12C renal 101% | UO-31 renal 86.3% | TK-10 renal 95.5% | ACHN renal 94.2% | CAKI-1 renal 97.6% | A498 renal 106% | CCRF-CEM leukemia 105% | MOLT-4 leukemia 99.8%

CNC(=O)c1cc(Oc2cccc3nc(NC(=O)Nc4cc(C(F)(F)F)cc(C(F)(F)F)c4)ccc23)ccn1
active: TK-10 renal -25% | ACHN renal -25.8% | A498 renal -36%
inactive: SK-MEL-2 melanoma 51% | EKVX NSCLC 26.7% | SN12C renal 12.1% | UO-31 renal 11.7% | CAKI-1 renal 23.6% | CCRF-CEM leukemia 73.3% | MOLT-4 leukemia 89.5%

CSc1cccc([N+](=O)[O-])c1
inactive: SK-MEL-2 melanoma 106% | EKVX NSCLC 103% | SN12C renal 86.2% | UO-31 renal 95.7% | TK-10 renal 108% | ACHN renal 102% | CAKI-1 renal 101% | A498 renal 121% | CCRF-CEM leukemia 90.3% | MOLT-4 leukemia 107%

COc1ncc(-c2ccc3nccc(C#CCCCCC(=O)NO)c3c2)cc1NS(=O)(=O)c1ccc(F)cc1F
inactive: SN12C renal 15% | ACHN renal 10.7%
active: SK-MEL-2 melanoma -60.7% | EKVX NSCLC 4.18% | UO-31 renal 8.08% | TK-10 renal -25.1% | CAKI-1 renal 6.12% | A498 renal -76.1% | CCRF-CEM leukemia -8.34% | MOLT-4 leukemia -18%

O=[N+]([O-])c1cccc(N=NNc2cccc([N+](=O)[O-])c2)c1
inactive: SK-MEL-2 melanoma 104% | EKVX NSCLC 84.6% | SN12C renal 89.5% | UO-31 renal 80% | TK-10 renal 69.7% | ACHN renal 95.7% | CAKI-1 renal 87.5% | CCRF-CEM leukemia 84.3% | MOLT-4 leukemia 82.7%
active: A498 renal -2.16%

N=C(N)c1ccc(-c2ccc(-c3ccc(-c4cccs4)s3)s2)cc1F
active: A498 renal 0.519%
inactive: SK-MEL-2 melanoma 114% | EKVX NSCLC 98.8% | SN12C renal 92.7% | UO-31 renal 76.5% | TK-10 renal 122% | ACHN renal 101% | CAKI-1 renal 93.6% | CCRF-CEM leukemia 26.8% | MOLT-4 leukemia 91%

CSc1nc2sc3cc(Cl)c(Cl)cc3n2c(=N)c1C#N
inactive: SK-MEL-2 melanoma 102% | EKVX NSCLC 80.1% | SN12C renal 98.4% | UO-31 renal 69.3% | TK-10 renal 121% | ACHN renal 117% | CAKI-1 renal 87.9% | A498 renal 116% | CCRF-CEM leukemia 107% | MOLT-4 leukemia 95.5%

Cn1cc(-c2nnc(-c3ccccc3)s2)c2cc(Br)cnc21
inactive: SK-MEL-2 melanoma 100% | EKVX NSCLC 62.6% | SN12C renal 90.1% | UO-31 renal 61.5% | TK-10 renal 88.2% | ACHN renal 66.7% | CAKI-1 renal 53% | A498 renal 60.2% | MOLT-4 leukemia 83.4%
active: CCRF-CEM leukemia -12.6%

CCCOc1ccc(-c2nc(-c3ccc(N)cc3)cs2)cc1
inactive: SK-MEL-2 melanoma 107% | EKVX NSCLC 95.6% | SN12C renal 95.2% | UO-31 renal 77.1% | TK-10 renal 125% | ACHN renal 97.1% | CAKI-1 renal 79.3% | A498 renal 215% | CCRF-CEM leukemia 85.6% | MOLT-4 leukemia 116%

O=C(O)c1cn(C2CC2)c2cc(N3CCN(Cc4cc(Cl)ccc4O)CC3)c(F)cc2c1=O
inactive: SK-MEL-2 melanoma 88% | EKVX NSCLC 65.1% | SN12C renal 65.3% | UO-31 renal 40.7% | TK-10 renal 81% | ACHN renal 44.3% | CAKI-1 renal 46.7% | A498 renal 94% | CCRF-CEM leukemia 45.9% | MOLT-4 leukemia 74.1%

CCCN1CC(c2ccc(OC)c(OC)c2)=C(c2cn(C(=O)OCC)c3ccccc23)C1=O
active: A498 renal -11.4%
inactive: SK-MEL-2 melanoma 53.3% | EKVX NSCLC 55.6% | SN12C renal 53% | UO-31 renal 39.4% | TK-10 renal 89.6% | ACHN renal 37% | CAKI-1 renal 25.8% | CCRF-CEM leukemia 78.8% | MOLT-4 leukemia 38.7%

O=C1COCCN1c1ccc(NCc2cn(Cc3ccccc3)c3ccccc23)cc1
inactive: SK-MEL-2 melanoma 97.6% | EKVX NSCLC 94.4% | SN12C renal 96.2% | UO-31 renal 63% | TK-10 renal 12.3% | ACHN renal 101% | CCRF-CEM leukemia 96.4% | MOLT-4 leukemia 102%
active: CAKI-1 renal -9.69% | A498 renal -88.4%

O=C(NNc1ccc(-c2ccccc2)nn1)c1ccc(F)cc1
inactive: SK-MEL-2 melanoma 108% | EKVX NSCLC 78.4% | SN12C renal 95.1% | UO-31 renal 80.8% | TK-10 renal 82.9% | ACHN renal 90.9% | CAKI-1 renal 61.8% | A498 renal 67.6% | CCRF-CEM leukemia 108% | MOLT-4 leukemia 96.2%

CCOC(=O)COc1ccc2c(c1)O/C(=C\c1ccc(O)cc1)C2=O
inactive: SK-MEL-2 melanoma 116% | EKVX NSCLC 104% | SN12C renal 98.7% | UO-31 renal 78.5% | TK-10 renal 106% | ACHN renal 102% | CAKI-1 renal 93.1% | A498 renal 88.6% | CCRF-CEM leukemia 118% | MOLT-4 leukemia 117%

CCN(CC)CCCOc1ccc2c(c1)O/C(=C\c1cccc(OC)c1)C2=O
inactive: SK-MEL-2 melanoma 118% | EKVX NSCLC 97.4% | SN12C renal 87.1% | UO-31 renal 73.8% | TK-10 renal 98.7% | ACHN renal 99.8% | CAKI-1 renal 87.4% | A498 renal 72.6% | CCRF-CEM leukemia 102% | MOLT-4 leukemia 97.7%

CCCC(NC(=O)OCc1ccccc1)C(=O)O (stereo not given)
inactive: SK-MEL-2 melanoma 128% | EKVX NSCLC 96.5% | SN12C renal 74.3% | UO-31 renal 65.1% | TK-10 renal 117% | ACHN renal 108% | CAKI-1 renal 82.9% | A498 renal 80% | CCRF-CEM leukemia 118% | MOLT-4 leukemia 111%

COc1ccc(/C=C(/C2=NCCN2)n2ccc3ccccc32)cc1
inactive: SK-MEL-2 melanoma 99.5% | EKVX NSCLC 88.5% | SN12C renal 88.9% | UO-31 renal 52.9% | TK-10 renal 85.8% | ACHN renal 82.9% | CAKI-1 renal 69.7% | A498 renal 89% | CCRF-CEM leukemia 86.2% | MOLT-4 leukemia 93.2%

c1ccc(-c2n[nH]c(-c3ccccn3)n2)nc1
inactive: SK-MEL-2 melanoma 108% | EKVX NSCLC 98.5% | SN12C renal 111% | UO-31 renal 93.8% | TK-10 renal 116% | ACHN renal 107% | CAKI-1 renal 81.1% | A498 renal 224% | CCRF-CEM leukemia 103% | MOLT-4 leukemia 128%

CCCCCCCCCN(CCCCCCCCC)C(C)C(=O)c1ccc2cc(Br)c3ccccc3c2c1 (stereo not given)
inactive: SK-MEL-2 melanoma 125% | EKVX NSCLC 72.6% | SN12C renal 79.8% | UO-31 renal 47.2% | TK-10 renal 93.7% | ACHN renal 85.9% | CAKI-1 renal 71.5% | A498 renal 96.8% | CCRF-CEM leukemia 60.6% | MOLT-4 leukemia 86%

COc1ccc(-c2c(C)nn3c(NCCN4CCOCC4)cc(C)nc23)cc1OC
inactive: SK-MEL-2 melanoma 104% | EKVX NSCLC 83.9% | SN12C renal 100% | UO-31 renal 104% | TK-10 renal 102% | ACHN renal 106% | CAKI-1 renal 75.2% | A498 renal 78% | CCRF-CEM leukemia 97.6% | MOLT-4 leukemia 90.2%

CC(C)=CCC[C@](C)(O)[C@H]1CC[C@]2(C)[C@@H]1CC[C@@H]1[C@@]3(C)CC[C@H](OC(=O)CCC(=O)O)C(C)(C)[C@@H]3CC[C@]12C
active: SK-MEL-2 melanoma -13.1% [100 µM] | CCRF-CEM leukemia 3.55% [100 µM] | MOLT-4 leukemia 5.86% [100 µM]
inactive: EKVX NSCLC 45.3% [100 µM] | SN12C renal 15% [100 µM] | UO-31 renal 19.5% [100 µM] | TK-10 renal 49.6% [100 µM] | ACHN renal 21.4% [100 µM] | CAKI-1 renal 21.4% [100 µM] | A498 renal 40.1% [100 µM]

C#CCNC(=O)CC[C@@H](C)[C@H]1CC[C@H]2[C@@H]3CC[C@@H]4CC(=O)CC[C@]4(C)[C@H]3CC[C@]12C
active: SK-MEL-2 melanoma -57.1% [100 µM] | EKVX NSCLC -31.8% [100 µM] | SN12C renal -72% [100 µM] | UO-31 renal -92.6% [100 µM] | TK-10 renal -16.8% [100 µM] | ACHN renal -86.2% [100 µM] | CAKI-1 renal -59.4% [100 µM] | A498 renal -23.9% [100 µM] | CCRF-CEM leukemia -34% [100 µM] | MOLT-4 leukemia -18.4% [100 µM]

CCOC(=O)c1nc2c3ccccc3ccn2c1C(=O)OC
inactive: SK-MEL-2 melanoma 102% | EKVX NSCLC 80.2% | SN12C renal 96.9% | UO-31 renal 91.7% | TK-10 renal 81.1% | ACHN renal 94% | CAKI-1 renal 97.2% | A498 renal 64% | CCRF-CEM leukemia 88.2% | MOLT-4 leukemia 84.5%

CCOC(=O)c1cnc2ccc(Br)cc2c1Nc1cccc(S(N)(=O)=O)c1
inactive: SK-MEL-2 melanoma 109% | EKVX NSCLC 96.2% | SN12C renal 97.3% | UO-31 renal 81.2% | TK-10 renal 105% | ACHN renal 96.2% | CAKI-1 renal 74.1% | A498 renal 66.5% | CCRF-CEM leukemia 102% | MOLT-4 leukemia 85.1%

COc1cc(-c2nc(SCCC(C)C)nc(Nc3ccccc3)c2C#N)cc(OC)c1OC
inactive: SK-MEL-2 melanoma 103% | EKVX NSCLC 100% | SN12C renal 89.5% | UO-31 renal 68.4% | TK-10 renal 110% | ACHN renal 94% | CAKI-1 renal 72.4% | A498 renal 69.9% | CCRF-CEM leukemia 88.6% | MOLT-4 leukemia 84.3%

CC(C)CSc1ncnc2nc[nH]c12
inactive: SK-MEL-2 melanoma 107% | EKVX NSCLC 95.3% | SN12C renal 94.7% | UO-31 renal 93.9% | TK-10 renal 82.4% | ACHN renal 90.3% | CAKI-1 renal 98.6% | A498 renal 87.5% | CCRF-CEM leukemia 86.8% | MOLT-4 leukemia 128%
